Experimental data from PubChem BioAssay (NCI).
This is part of a sample that, as a whole, favours compounds with a hit. Of some 83,000 tested, about 20% had one in any assay.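 Percent growth is the endpoint: 0 to 100 indicates growth inhibition (40 means 60% inhibition), 0 means no net growth, and negative values indicate cell death.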 Activity calls are given as the source filed them. The calls were made as follows: active = growth percent below 10; inactive = the rest.

Tests used:
Assay in all cases: NCI-60 one-dose screen, 48 h (100 = growth as untreated, 0 = no growth, -100 = all killed)
Conditions in all cases: 10 µM
SR leukemia = tested on: SR leukemia
RPMI-8226 leukemia = tested on: RPMI-8226 leukemia
OVCAR-8 ovarian = tested on: OVCAR-8 ovarian
OVCAR-5 ovarian = tested on: OVCAR-5 ovarian
OVCAR-4 ovarian = tested on: OVCAR-4 ovarian
SK-OV-3 ovarian = tested on: SK-OV-3 ovarian
IGROV1 ovarian = tested on: IGROV1 ovarian
OVCAR-3 ovarian = tested on: OVCAR-3 ovarian
HS 578T breast = tested on: HS 578T breast
NCI/ADR-RES ovarian = tested on: NCI/ADR-RES ovarian
T-47D breast = tested on: T-47D breast
BT-549 breast = tested on: BT-549 breast
MDA-MB-435 melanoma = tested on: MDA-MB-435 melanoma
SW-620 colon = tested on: SW-620 colon
MCF7 breast = tested on: MCF7 breast
HCT-116 colon = tested on: HCT-116 colon
KM12 colon = tested on: KM12 colon
HCC-2998 colon = tested on: HCC-2998 colon

Measured: growth

CN(C)CCOc1ccc(-c2nc3sccn3c2-c2ccnc(S(C)(=O)=O)n2)cc1
inactive: SR leukemia 109% | RPMI-8226 leukemia 89.6% | OVCAR-8 ovarian 106% | OVCAR-5 ovarian 107% | OVCAR-4 ovarian 95.9% | SK-OV-3 ovarian 88.6% | IGROV1 ovarian 115% | OVCAR-3 ovarian 115% | HS 578T breast 101% | NCI/ADR-RES ovarian 102% | T-47D breast 110% | BT-549 breast 118% | MDA-MB-435 melanoma 107% | SW-620 colon 104% | MCF7 breast 90.2% | HCT-116 colon 98.1% | KM12 colon 113%

Clc1ccc(/C=C2\CCCC3C2=Nc2ccccc2NC3c2ccc(Cl)cc2)cc1 (centres undefined)
active: RPMI-8226 leukemia -16% | HCT-116 colon -87%
inactive: SR leukemia 21.5% | OVCAR-8 ovarian 65.8% | OVCAR-5 ovarian 93.8% | OVCAR-4 ovarian 79.5% | SK-OV-3 ovarian 70.9% | IGROV1 ovarian 83.1% | OVCAR-3 ovarian 67% | HS 578T breast 102% | NCI/ADR-RES ovarian 99.4% | T-47D breast 104% | BT-549 breast 83% | MDA-MB-435 melanoma 11.9% | SW-620 colon 41.5% | MCF7 breast 35.8% | KM12 colon 17.3%

CC1/C=C/C=C/C=C/C=C/C=C/C=C/C=C/C(O[C@@H]2O[C@H](C)[C@H](O)[C@@H](O)[C@@H]2N)CC(O)C(C(=O)O)C(O)CC(=O)CC(O)CC(O)CC(O)CC(=O)CCCC(=O)CC(=O)OC1C(C)CC(C)C(O)CC(=O)c1ccc(N)cc1 (some centres undefined)
active: SR leukemia -63.1% | RPMI-8226 leukemia -43.7% | OVCAR-8 ovarian -97.5% | OVCAR-5 ovarian -98.9% | OVCAR-4 ovarian -96.1% | SK-OV-3 ovarian -100% | IGROV1 ovarian -83.7% | OVCAR-3 ovarian -99.7% | HS 578T breast -52.8% | NCI/ADR-RES ovarian -99.6% | T-47D breast -87.1% | BT-549 breast -93% | MDA-MB-435 melanoma -93% | SW-620 colon -95.3% | MCF7 breast -87% | HCT-116 colon -90.7% | KM12 colon -96%

O=C(Nc1cc(Cl)cc2c1-c1ccc(Cl)cc1C2O)C(Cl)Cl (centres undefined)
inactive: SR leukemia 82.3% | RPMI-8226 leukemia 65% | OVCAR-8 ovarian 86.5% | OVCAR-5 ovarian 94.8% | OVCAR-4 ovarian 62.9% | SK-OV-3 ovarian 102% | IGROV1 ovarian 73.2% | OVCAR-3 ovarian 97.3% | HS 578T breast 78.8% | NCI/ADR-RES ovarian 83.5% | T-47D breast 54.1% | BT-549 breast 95.3% | MDA-MB-435 melanoma 79.2% | SW-620 colon 79.5% | MCF7 breast 64.5% | HCT-116 colon 51.1% | HCC-2998 colon 95.2% | KM12 colon 76.4%

COc1cc(CNC(=O)C2CSC3(C)c4ccccc4C(=O)N23)cc(OC)c1OC (centres undefined)
inactive: SR leukemia 77.4% | RPMI-8226 leukemia 90.2% | OVCAR-8 ovarian 92.4% | OVCAR-5 ovarian 102% | OVCAR-4 ovarian 97% | SK-OV-3 ovarian 104% | IGROV1 ovarian 107% | OVCAR-3 ovarian 112% | HS 578T breast 94.1% | NCI/ADR-RES ovarian 102% | T-47D breast 87.2% | BT-549 breast 108% | MDA-MB-435 melanoma 105% | SW-620 colon 101% | MCF7 breast 93.7% | HCT-116 colon 98.1% | KM12 colon 106%

CC(C)C[C@H](NC(=O)Cn1cccc(CNC(=O)c2ccccc2)c1=O)B(O)O
inactive: SR leukemia 16.4% | OVCAR-8 ovarian 54.4% | OVCAR-5 ovarian 38.8% | OVCAR-4 ovarian 36.7% | SK-OV-3 ovarian 58.5% | IGROV1 ovarian 51.5% | HS 578T breast 16.6% | NCI/ADR-RES ovarian 103% | BT-549 breast 24.1% | MCF7 breast 30.2%
active: RPMI-8226 leukemia 0.606% | OVCAR-3 ovarian -43.2% | T-47D breast -18.5% | MDA-MB-435 melanoma -54.5% | SW-620 colon 6.53% | HCT-116 colon 2.43% | HCC-2998 colon -34.8% | KM12 colon -12.5%

S=C(SSC(=S)N(c1ccccc1)c1ccccc1)N(c1ccccc1)c1ccccc1
inactive: SR leukemia 92.6% | RPMI-8226 leukemia 97.1% | OVCAR-8 ovarian 89.8% | OVCAR-5 ovarian 111% | OVCAR-4 ovarian 113% | SK-OV-3 ovarian 100% | IGROV1 ovarian 111% | OVCAR-3 ovarian 102% | HS 578T breast 108% | NCI/ADR-RES ovarian 105% | T-47D breast 97.3% | BT-549 breast 109% | MDA-MB-435 melanoma 104% | SW-620 colon 108% | MCF7 breast 98.8% | HCT-116 colon 100% | HCC-2998 colon 101% | KM12 colon 98.1%

C(=N\Nc1ncnc2sc3c(c12)CCNC3)/c1cccc2ccccc12
inactive: SR leukemia 22% | OVCAR-8 ovarian 58.2% | OVCAR-5 ovarian 89.8% | OVCAR-4 ovarian 42.7% | SK-OV-3 ovarian 103% | IGROV1 ovarian 89.9% | OVCAR-3 ovarian 113% | HS 578T breast 96.8% | NCI/ADR-RES ovarian 75.4% | T-47D breast 103% | BT-549 breast 92.5% | MDA-MB-435 melanoma 97.7% | MCF7 breast 37.8% | HCC-2998 colon 92.6% | KM12 colon 82.4%
active: RPMI-8226 leukemia -30.1% | SW-620 colon 2.91% | HCT-116 colon 8.77%

COc1cc(/C=C2\CCCC3C2=Nc2ccccc2NC3c2cc(OC)c(OC)c(OC)c2)cc(OC)c1OC (centres undefined)
inactive: OVCAR-8 ovarian 18.7% | OVCAR-5 ovarian 16.5% | OVCAR-4 ovarian 33.5% | SK-OV-3 ovarian 45.4% | HS 578T breast 53.2% | T-47D breast 23.9% | MCF7 breast 36.9%
active: SR leukemia 2.76% | RPMI-8226 leukemia -10.9% | IGROV1 ovarian -21% | OVCAR-3 ovarian -7.11% | NCI/ADR-RES ovarian 5.96% | BT-549 breast -16.4% | MDA-MB-435 melanoma 3.26% | SW-620 colon 5.74% | HCT-116 colon -58.4% | HCC-2998 colon -60.2% | KM12 colon -65.3%

COc1ccc(/C(=N\N)C(=O)c2ccccc2)cc1 (tested in a mixture with another compound)
inactive: SR leukemia 111% | RPMI-8226 leukemia 90% | OVCAR-8 ovarian 103% | OVCAR-5 ovarian 96.7% | OVCAR-4 ovarian 95.9% | SK-OV-3 ovarian 97.7% | IGROV1 ovarian 107% | OVCAR-3 ovarian 102% | HS 578T breast 97.1% | NCI/ADR-RES ovarian 102% | T-47D breast 83.7% | BT-549 breast 108% | MDA-MB-435 melanoma 92.7% | SW-620 colon 107% | MCF7 breast 92.4% | HCT-116 colon 103% | HCC-2998 colon 98.1% | KM12 colon 102%

CNS(=O)(=O)Oc1ccc(-c2sc3cc(OS(=O)(=O)NC)ccc3c2C(=O)c2ccc(OCCN3CCCCC3)cc2)cc1
inactive: SR leukemia 27% | RPMI-8226 leukemia 35.9% | OVCAR-8 ovarian 86.6% | OVCAR-5 ovarian 88.3% | OVCAR-4 ovarian 69.8% | SK-OV-3 ovarian 76.1% | IGROV1 ovarian 85.6% | OVCAR-3 ovarian 83.6% | HS 578T breast 58.9% | NCI/ADR-RES ovarian 71.4% | T-47D breast 60.8% | BT-549 breast 73.7% | MDA-MB-435 melanoma 70% | SW-620 colon 65.1% | MCF7 breast 30.5% | HCT-116 colon 33.4% | HCC-2998 colon 93.8% | KM12 colon 80.2%

CCC1NC(=O)c2cc(S(N)(=O)=O)c(Cl)cc2N1 (centres undefined)
inactive: SR leukemia 103% | RPMI-8226 leukemia 109% | OVCAR-8 ovarian 100% | OVCAR-5 ovarian 105% | OVCAR-4 ovarian 130% | SK-OV-3 ovarian 118% | IGROV1 ovarian 120% | OVCAR-3 ovarian 126% | HS 578T breast 112% | NCI/ADR-RES ovarian 108% | T-47D breast 104% | BT-549 breast 114% | MDA-MB-435 melanoma 101% | SW-620 colon 108% | MCF7 breast 106% | HCT-116 colon 115% | HCC-2998 colon 105% | KM12 colon 113%

COc1ccc(N=Nc2cc(OC)c(OC)c(OC)c2)cc1
inactive: SR leukemia 58.2% | RPMI-8226 leukemia 72.8% | OVCAR-8 ovarian 87.2% | OVCAR-5 ovarian 77.8% | OVCAR-4 ovarian 100% | SK-OV-3 ovarian 77.6% | IGROV1 ovarian 62.7% | OVCAR-3 ovarian 87.7% | HS 578T breast 79.3% | NCI/ADR-RES ovarian 91.2% | T-47D breast 58.8% | BT-549 breast 89.7% | MDA-MB-435 melanoma 67.6% | SW-620 colon 79.8% | MCF7 breast 63.6% | HCT-116 colon 80.5% | HCC-2998 colon 81.4% | KM12 colon 81.7%

O=C(O)c1cn(C2CC2)c2cc(N3CCN(C(=O)c4cc(-c5ccc(Cl)cc5)nc5ccccc45)CC3)c(F)cc2c1=O
inactive: SR leukemia 47.4% | RPMI-8226 leukemia 81.8% | OVCAR-8 ovarian 89.9% | OVCAR-5 ovarian 98.2% | OVCAR-4 ovarian 98.6% | SK-OV-3 ovarian 77.9% | IGROV1 ovarian 51.4% | OVCAR-3 ovarian 100% | HS 578T breast 94% | NCI/ADR-RES ovarian 98.9% | T-47D breast 86.7% | BT-549 breast 83.5% | MDA-MB-435 melanoma 95.6% | SW-620 colon 97.5% | MCF7 breast 89.7% | HCT-116 colon 84.3% | HCC-2998 colon 99.2% | KM12 colon 102%

CC(C)(C)OC(=O)N1CCc2c(sc3ncnc(N/N=C/c4ccc(Br)cc4)c23)C1
inactive: SR leukemia 36.3% | RPMI-8226 leukemia 19.1% | OVCAR-8 ovarian 73.7% | OVCAR-5 ovarian 77.6% | OVCAR-4 ovarian 74% | SK-OV-3 ovarian 75.7% | IGROV1 ovarian 61.1% | OVCAR-3 ovarian 86.4% | HS 578T breast 73.9% | NCI/ADR-RES ovarian 35.4% | T-47D breast 34.2% | BT-549 breast 74.9% | SW-620 colon 55% | MCF7 breast 12.6% | HCT-116 colon 47.3% | HCC-2998 colon 72.1% | KM12 colon 46.6%
active: MDA-MB-435 melanoma -20.4%

OC[C@H]1OC([S-])[C@H](O)[C@@H](O)[C@@H]1O.[Au+] (some centres undefined)
inactive: SR leukemia 41.7% | RPMI-8226 leukemia 80.6% | OVCAR-8 ovarian 104% | OVCAR-5 ovarian 129% | OVCAR-4 ovarian 96.9% | SK-OV-3 ovarian 120% | IGROV1 ovarian 119% | OVCAR-3 ovarian 128% | HS 578T breast 73.3% | NCI/ADR-RES ovarian 101% | T-47D breast 85.5% | BT-549 breast 87.1% | MDA-MB-435 melanoma 83.3% | SW-620 colon 101% | MCF7 breast 72.8% | HCT-116 colon 99% | HCC-2998 colon 112% | KM12 colon 114%
